Data: PubChem BioAssay (NCI)
This is part of a sample that, as a whole, favours compounds with a hit. Of some 79,000 tested, about 15% had one in any assay. The source made the active and inactive calls. No stated cut-off is given here; in the data, active means growth inhibition above about 70%; inactive means the rest.

How the values were obtained:
[1] = NCI Yeast Anticancer Drug Screen. Data for the rad52 strain (AID 147);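 further: 0% = growth of vehicle-treated control cultures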; details: S. cerevisiae rad52 mutant growth inhibition, stronger effect = higher value
Method in brief: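 Vehicle-treated cultures served as the reference for growth inhibition of compound-exposed yeast bearing a DNA repair mutation.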

[2] = NCI Yeast Anticancer Drug Screen. Data for the wt1 strain (AID 149);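 further: 0% = growth of vehicle-treated wt1 cultures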; details: S. cerevisiae wt1 strain (SPY 50644) growth inhibition, stronger effect = higher value
Method in brief: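 Using yeast strain wt1, compound-induced growth inhibition was determined against vehicle-treated cultures.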

[3] = NCI Yeast Anticancer Drug Screen. Data for the rad50EPP+ strain (AID 151);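 further: 0% = growth of vehicle-treated control cultures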; details: S. cerevisiae rad50 mutant strain, stronger effect = higher value
Method in brief: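 In this screen, rad50EPP+ yeast were exposed to compounds. Growth inhibition was scored against vehicle-treated controls.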

[4] = NCI Yeast Anticancer Drug Screen. Data for the mgt1 strain (AID 153); details: S. cerevisiae mgt1 mutant growth inhibition, stronger effect = higher value
Method in brief: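 mgt1 strain exposed; growth vs vehicle control recorded as inhibition.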

[5] = NCI Yeast Anticancer Drug Screen. Data for the rad50 strain (AID 155);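 further: 0% = growth of vehicle-only cultures of the same strain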; details: S. cerevisiae rad50 strain growth inhibition, stronger effect = higher value
Method in brief: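 Relative growth inhibition (compound vs vehicle) was measured in yeast with a defined repair-gene alteration.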

[6] = NCI Yeast Anticancer Drug Screen. Data for the mec2-1 strain (AID 157); details: S. cerevisiae mec2-1 strain, stronger effect = higher value
Method in brief: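 Vehicle-treated cultures served as reference for growth inhibition of compound-exposed mec2-1 yeast.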

[7] = NCI Yeast Anticancer Drug Screen. Data for the rad14 strain (AID 159);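 further: 0% = growth of vehicle-treated control cultures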; details: S. cerevisiae rad14 strain growth inhibition, stronger effect = higher value
Method in brief: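 Screen for anticancer potential: a yeast strain altered in DNA damage repair is grown with compound, and reduced growth is quantified against vehicle controls.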

[8] = NCI Yeast Anticancer Drug Screen. Data for the sgs1 mgt1 strain (AID 161);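 further: 0% = growth of cultures given vehicle only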; details: S. cerevisiae sgs1 mgt1 strain, stronger effect = higher value
Method in brief: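 Genetically altered yeast, compound exposure, growth inhibition relative to vehicle.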

[9] = NCI Yeast Anticancer Drug Screen. Data for the CLN2oe strain (AID 163);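 further: 0% = growth of vehicle-only control cultures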; details: S. cerevisiae CLN2oe strain, stronger effect = higher value
Method in brief: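 Inhibition relative to vehicle-treated yeast is reported. Cells: strain with genetic alteration in cell-cycle control, grown with compound.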

[10] = NCI Yeast Anticancer Drug Screen. Data for the cln2 rad14 strain (AID 165);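 further: 0% = growth equal to vehicle treated cultures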; details: S. cerevisiae cln2 rad14 strain, stronger effect = higher value
Method in brief: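 Each compound was tested on cln2 rad14 yeast. Inhibition of growth was calculated against vehicle-exposed controls.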

[11] = NCI Yeast Anticancer Drug Screen. Data for the bub3 strain (AID 167); details: S. cerevisiae bub3 mutant strain, stronger effect = higher value
Method in brief: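 Screening used yeast with an engineered genetic alteration affecting cell cycle control. Compound-exposed cultures were compared with vehicle cultures, and reduced growth was taken as inhibition.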

[12] = NCI Yeast Anticancer Drug Screen. Data for the wt2 strain (AID 169);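 further: 0% = growth of vehicle-treated yeast cultures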; details: S. cerevisiae wt2 strain growth inhibition, stronger effect = higher value
Method in brief: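 Inhibition of yeast growth was determined after compound treatment, normalised to controls receiving only vehicle.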

[13] = NCI Yeast Anticancer Drug Screen. Data for the mlh1 strain (AID 171);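 further: 0% = growth of vehicle-treated control cultures of the same strain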; details: S. cerevisiae mlh1 strain growth inhibition, stronger effect = higher value
Method in brief: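 Vehicle-normalised growth inhibition of a repair- or checkpoint-altered yeast strain following compound treatment.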

[14] = NCI Yeast Anticancer Drug Screen. Data for the sgs1 strain (AID 173);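 further: 0% = growth of vehicle-only control cultures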; details: S. cerevisiae sgs1 mutant, stronger effect = higher value
Method in brief: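 Screen format: yeast with repair or checkpoint alterations, compound exposure, growth read relative to vehicle.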

[15] = NCI Yeast Anticancer Drug Screen. Data for the mlh1 rad18 strain (AID 175); details: S. cerevisiae mlh1 rad18 strain growth inhibition, stronger effect = higher value
Method in brief: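 Vehicle-treated cultures served as the reference for growth inhibition in a yeast strain carrying DNA damage repair alterations exposed to each compound.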

[16] = NCI Yeast Anticancer Drug Screen. Data for the rad18 strain (AID 177); details: S. cerevisiae rad18 mutant growth inhibition, stronger effect = higher value
Method in brief: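 Test articles were incubated with altered yeast defective in DNA damage repair. Results are given as inhibition of growth versus vehicle.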

[17] = at 5.0 µM (retest, dose inferred, filed as 0.5)
[18] = at 50.0 µM (retest, dose inferred, filed as 5.0)

Measured: growth inhibition

COc1cc(O)c2c(c1O)C(=O)c1cc(C)ncc1C2=O
inactive: [1]; at 1.2 µM 9% | [1]; at 3.7 µM 16% | [1]; at 11.0 µM 29% | [1]; at 33.0 µM 51% | [2]; at 1.2 µM 6% | [2]; at 3.7 µM 24% | [2]; at 11.0 µM 36% | [2]; at 33.0 µM 39% | [2]; at 100.0 µM 48% | [3]; at 1.2 µM 8% | [3]; at 3.7 µM 20% | [3]; at 11.0 µM 19% | [3]; at 33.0 µM 48% | [3]; at 100.0 µM 52% | [4]; at 1.2 µM 5% | [4]; at 3.7 µM 4% | [4]; at 11.0 µM 15% | [4]; at 33.0 µM 39% | [4]; at 100.0 µM 60% | [5]; at 1.2 µM 8% | [5]; at 3.7 µM 13% | [5]; [17] 9% | [5]; at 11.0 µM 33% | [5]; at 33.0 µM 57% | [5]; [18] 48% | [5]; at 50.0 µM 65.7% | [6]; at 1.2 µM 10% | [6]; at 3.7 µM 10% | [6]; [17] 8% | [6]; at 11.0 µM 9% | [6]; at 33.0 µM 9% | [6]; [18] 44% | [6]; at 50.0 µM 23.2% | [6]; at 100.0 µM 23% | [7]; at 1.2 µM 31% | [7]; at 3.7 µM 47% | [8]; [17] 9% | [8]; at 50.0 µM 69.9% | [9]; at 1.2 µM 16% | [9]; at 3.7 µM 11% | [9]; at 11.0 µM 5% | [9]; at 33.0 µM 10% | [9]; at 100.0 µM 12% | [10]; [17] 1% | [10]; [18] 12% | [10]; at 50.0 µM 18.9% | [11]; at 1.2 µM 14% | [11]; at 3.7 µM 13% | [11]; [17] 5% | [11]; at 11.0 µM 26% | [11]; at 33.0 µM 51% | [11]; [18] 42% | [12]; at 1.2 µM 39% | [12]; at 3.7 µM 60% | [13]; at 1.2 µM 7% | [13]; at 3.7 µM 21% | [13]; at 11.0 µM 41% | [13]; at 33.0 µM 54% | [14]; at 1.2 µM 12% | [14]; at 3.7 µM 29% | [15]; [17] 17% | [15]; at 50.0 µM 64.8% | [16]; at 1.2 µM 4% | [16]; at 3.7 µM 21% | [16]; at 11.0 µM 28% | [16]; at 33.0 µM 40% | [16]; at 100.0 µM 60%
active: [1]; at 100.0 µM 72% | [5]; at 100.0 µM 86% | [7]; at 11.0 µM 70% | [7]; at 33.0 µM 91% | [7]; at 100.0 µM 94% | [8]; [18] 84% | [11]; at 50.0 µM 75.9% | [11]; at 100.0 µM 73% | [12]; at 11.0 µM 83% | [12]; at 33.0 µM 91% | [12]; at 100.0 µM 95% | [13]; at 100.0 µM 87% | [14]; at 11.0 µM 77% | [14]; at 33.0 µM 88% | [14]; at 100.0 µM 84% | [15]; [18] 83%

CN(C)C=NC1CCC(C(C)(C)C)CC1 (stereo unspecified)
inactive: [1]; at 1.2 µM -5% | [1]; at 3.7 µM 7% | [1]; at 11.0 µM 34% | [2]; at 1.2 µM -4% | [2]; at 3.7 µM -5% | [2]; at 11.0 µM -1% | [2]; at 33.0 µM 51% | [3]; at 1.2 µM -2% | [3]; at 3.7 µM 5% | [3]; at 11.0 µM 10% | [3]; at 33.0 µM 30% | [4]; at 1.2 µM -1% | [4]; at 3.7 µM -1% | [4]; at 11.0 µM 45% | [5]; at 1.2 µM -3% | [5]; at 3.7 µM -1% | [5]; [17] 28% | [5]; at 11.0 µM 59% | [6]; at 1.2 µM 2% | [6]; at 3.7 µM 0% | [6]; [17] -24% | [6]; at 11.0 µM 10% | [7]; at 1.2 µM -1% | [7]; at 3.7 µM 11% | [8]; [17] 14% | [9]; at 1.2 µM 1% | [9]; at 3.7 µM 9% | [9]; at 11.0 µM 44% | [10]; [17] 17% | [11]; at 1.2 µM -8% | [11]; at 3.7 µM -2% | [11]; [17] 62% | [11]; at 11.0 µM 55% | [12]; at 1.2 µM 0% | [12]; at 3.7 µM 4% | [12]; at 11.0 µM 34% | [13]; at 1.2 µM 8% | [13]; at 3.7 µM 1% | [13]; at 11.0 µM 47% | [14]; at 1.2 µM 1% | [14]; at 3.7 µM 2% | [14]; at 11.0 µM 55% | [15]; [17] -32% | [16]; at 1.2 µM -3% | [16]; at 3.7 µM 8% | [16]; at 11.0 µM 54%
active: [1]; at 33.0 µM 74% | [1]; at 100.0 µM 99% | [2]; at 100.0 µM 97% | [3]; at 100.0 µM 73% | [4]; at 33.0 µM 97% | [4]; at 100.0 µM 99% | [5]; at 33.0 µM 97% | [5]; [18] 97% | [5]; at 50.0 µM 98.8% | [5]; at 100.0 µM 99% | [6]; at 33.0 µM 73% | [6]; [18] 99% | [6]; at 50.0 µM 95.8% | [6]; at 100.0 µM 99% | [7]; at 11.0 µM 75% | [7]; at 33.0 µM 98% | [7]; at 100.0 µM 99% | [8]; [18] 98% | [8]; at 50.0 µM 97.7% | [9]; at 33.0 µM 95% | [9]; at 100.0 µM 99% | [10]; [18] 98% | [10]; at 50.0 µM 98.4% | [11]; at 33.0 µM 94% | [11]; [18] 98% | [11]; at 50.0 µM 97.5% | [11]; at 100.0 µM 99% | [12]; at 33.0 µM 88% | [12]; at 100.0 µM 99% | [13]; at 33.0 µM 94% | [13]; at 100.0 µM 99% | [14]; at 33.0 µM 95% | [14]; at 100.0 µM 99% | [15]; [18] 98% | [15]; at 50.0 µM 98.2% | [16]; at 33.0 µM 93% | [16]; at 100.0 µM 99%
